Experimental findings from the supplement of paper PMC8975748 are described below.

Where a name gives a salt, the structure may show the parent alone.

The experiment has as its system Saccharomyces cerevisiae BY4741 SeMeCo community. The experiment is described as follows: z-score of subpopulation abundance vs DMSO median, subpopulation auxotrophic for LM; higher = larger share of this subpopulation than in DMSO controls. The settings on record: 10 µM; 24 h; SM minimal medium; subpopulation (auxotrophy): LM. The method, then: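 Fluorescent four-plasmid SeMeCo (self-establishing metabolically cooperating S. cerevisiae BY4741 community; plasmids pH-mRuby2, pL-mWasabi, pU-eCFP, pM-TagRFP657) was grown 24 h in minimal SM medium with each Selleck FDA-approved drug at 10 µM in 384-well plates. Cells were fixed and imaged by high-content confocal microscopy. For each auxotrophic subpopulation (and the prototroph), a z-score gives the deviation from the DMSO vehicle-control population median.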
Consider `O=c1[nH]c2ccccc2n1CCCN1CCC(n2c(=O)[nH]c3cc(Cl)ccc32)CC1` [Domperidone], for which the “z-score of subpopulation abundance” value is -0.04. As for `CNC1CC(N)C(O)C(OC2OC(CO)C(O)C3OC4(OC(C(N)CO)C(O)C(O)C4O)OC23)C1O` (stereo not given) [Hygromycin B], the “z-score of subpopulation abundance” value is -0.12. In the case of `COc1cc2c(cc1OC)C1CC(=O)C(CC(C)C)CN1CC2` (stereo not given) [Tetrabenazine (Xenazine)], the “z-score of subpopulation abundance” value was determined as 0.75. The same measure for `CC1(C)SC2C(N)C(=O)N2C1C(=O)O` (stereo not given) [6-Aminopenicillanic acid]: 0.56. `CCN(C)C(=O)Oc1cccc([C@H](C)N(C)C)c1` [Rivastigmine]: the “z-score of subpopulation abundance” value is -0.54. The same measure for `O=C(O[C@H]1C[C@H]2CC[C@@H](C1)[N+]21CCCC1)C(O)(c1ccccc1)c1ccccc1` [Trospium chloride]: -0.54; for `CN1[C@@H]2CC[C@H]1C[C@@H](OC(=O)[C@H](CO)c1ccccc1)C2` [Hyoscyamine]: -0.17; for `Oc1cc(Cl)ccc1Oc1ccc(Cl)cc1Cl` [Triclosan]: -2.25. Consider `CCCN1C[C@H](CSC)C[C@@H]2c3cccc4[nH]cc(c34)C[C@H]21` [Pergolide Mesylate], for which the “z-score of subpopulation abundance” value is -0.22. Then `CC(C)N(CCC(C(N)=O)(c1ccccc1)c1ccccn1)C(C)C` (stereo not given) [Disopyramide], with 1.31.

`CN(C)[C@@H]1C(=O)C(C(N)=O)=C(O)[C@@]2(O)C(=O)C3=C(O)c4c(O)cccc4[C@@](C)(O)[C@H]3C[C@@H]12` [Tetracycline HCl]: the “z-score of subpopulation abundance” value was -0.24. The same measure for `COc1ccc2c3c([nH]c2c1)C(C)=NCC3` [Harmaline]: 4.83.

As for `CN(C)[C@@H]1C(=O)C(C(N)=O)=C(O)[C@@]2(O)C(=O)C3=C(O)c4c(O)ccc(Cl)c4[C@@](C)(O)[C@H]3C[C@@H]12` [Chlortetracycline HCl], the “z-score of subpopulation abundance” value is -0.46.

Take `CN1C(=O)COc2c(C(=O)NC3CN4CCC3CC4)cc(Cl)cc21` (stereo not given) [Azasetron HCl]: the “z-score of subpopulation abundance” value amounted to 1.69. As for `NC(=O)CN1CCCC1=O` [Piracetam], the “z-score of subpopulation abundance” value came to 1.96.

As to `CC(=O)O[C@H]1C[C@@H]2CC[C@@H]3[C@H](CC[C@@]4(C)[C@H]3C[C@H]([N+]3(C)CCCCC3)[C@@H]4OC(C)=O)[C@@]2(C)C[C@@H]1[N+]1(C)CCCCC1` [Pancuronium dibromide], the “z-score of subpopulation abundance” value is -1.26. With `Cn1cc(C2=C(c3cn(C4CCN(Cc5ccccn5)CC4)c4ccccc34)C(=O)NC2=O)c2ccccc21`, the “z-score of subpopulation abundance” value is -1.68. Turning to `COc1ccc(C(CN(C)C)C2(O)CCCCC2)cc1` (stereo not given) [Venlafaxine HCl], the “z-score of subpopulation abundance” value amounted to 0.27. Consider `Cc1cc(C(C#N)c2ccc(Cl)cc2)c(Cl)cc1NC(=O)c1cc(I)cc(I)c1O` (stereo not given) [Closantel], for which the “z-score of subpopulation abundance” value worked out at 1.19. Regarding `C[N+]12CCC(CC1)C(OC(=O)C(O)(c1ccccc1)c1ccccc1)C2` (stereo not given) [Clidinium Bromide], the “z-score of subpopulation abundance” value is -0.72. Turning to `Oc1cccc2cccnc12` [8-Hydroxyquinoline], the “z-score of subpopulation abundance” value is -0.41. Turning to `O=[N+]([O-])C(Br)(CO)CO` [Bronopol], the “z-score of subpopulation abundance” value is -0.89.

For the compound `C=CCN1C[C@H](C(=O)N(CCCN(C)C)C(=O)NCC)C[C@@H]2c3cccc4[nH]cc(c34)C[C@H]21` [Cabergoline], the “z-score of subpopulation abundance” value is -0.31.

`COc1ccc2c(c1)[C@]13CCCC[C@@H]1[C@H](C2)N(C)CC3` [Dextromethorphan hydrobromide hydrate]: the “z-score of subpopulation abundance” value is -0.18. For `C=C[C@H]1CN2CC[C@H]1C[C@H]2[C@H](O)c1ccnc2ccccc12` [Cinchonidine], the “z-score of subpopulation abundance” value is -0.08.

For the compound `COc1ccc(C(CN(C)C)C2(O)CCCCC2)cc1` (stereo not given) [Venlafaxine], the “z-score of subpopulation abundance” value is -0.51.

As for `CC[C@H]1CN2CC[C@]3(C(=O)Nc4ccccc43)[C@@H]2C[C@@H]1/C(=C\OC)C(=O)OC` [Rhynchophylline], the “z-score of subpopulation abundance” value is -0.11. The same measure for `C[C@@H]1CC[C@H]2[C@@H](C)C(=O)O[C@@H]3O[C@@]4(C)CC[C@@H]1[C@]32OO4` [Artemisinin]: -1.74; for `CN(C)[C@@H]1C(=O)C(C(N)=O)=C(O)[C@@]2(O)C(=O)C3=C(O)c4c(O)cccc4[C@@](C)(O)[C@H]3[C@H](O)[C@@H]12` [Oxytetracycline Dihydrate]: -0.49.

Consider `COC(=O)C1=CCCN(C)C1` [Arecoline HBr], for which the “z-score of subpopulation abundance” value turned out to be 0.61.

For `CCC1=C[C@H]2CN3CCc4c([nH]c5ccccc45)[C@](C(=O)OC)(C2)[C@H]13` [Catharanthine], the “z-score of subpopulation abundance” value was -0.74. On to `CC(NC(C)(C)C)C(=O)c1cccc(Cl)c1` (stereo not given) [Amfebutamone (Bupropion) HCl], for which the “z-score of subpopulation abundance” value was -0.59. The same measure for `Nc1ccncc1` [4-Aminopyridine]: 0.74. As to `CN[C@@H]1[C@@H](O)[C@@H](O[C@@H]2[C@@H](O)[C@H](O[C@H]3O[C@H]([C@@H](C)O)[C@@H](O)[C@H](O)[C@H]3N)[C@@H](N)C[C@H]2N)OC[C@]1(C)O` [Geneticin (G418 Sulfate)], the “z-score of subpopulation abundance” value is 0.61. Then `O=C(O[C@H]1C[N+]2(CCCOc3ccccc3)CCC1CC2)C(O)(c1cccs1)c1cccs1` [Aclidinium Bromide], with -0.14; and `Nc1nc(N)nc(NC2CC2)n1` [Cyromazine], with 0.84; and `C[CH2][Hg][S]c1ccccc1C(=O)[O-].[Na+]` [Thimerosal], with 13.9. On to `O=c1cccc2n1C[C@@H]1CNC[C@H]2C1` [Cytisine], for which the “z-score of subpopulation abundance” value is -0.02. As to `CC[C@@H](C(N)=O)N1CCCC1=O` [Levetiracetam], the “z-score of subpopulation abundance” value is -0.55. Consider `COc1ccc2[nH]cc(CCN)c2c1` [5-Methoxytryptamine], for which the “z-score of subpopulation abundance” value came out at 0.28.
